The panel holds about 79,000 compounds, 15% with a hit somewhere; the sample as a whole holds those more often. Cut-off read from the data, not from the text of the source: active = growth inhibition above about 70%; inactive = the rest.
Columns and labels:
[1] = NCI Yeast Anticancer Drug Screen. Data for the rad50 strain (AID 155);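 note: 0% = growth of vehicle-only cultures of the same strain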; details: S. cerevisiae rad50 strain growth inhibition; at 50.0 µM; hits give high values
Summary of the method: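 Genetically altered yeast (DNA repair pathway); compound treatment; growth inhibition vs vehicle ctrl.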

[2] = NCI Yeast Anticancer Drug Screen. Data for the mec2-1 strain (AID 157); details: S. cerevisiae mec2-1 strain, at 50.0 µM, hits give high values
Summary of the method: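 Mutant yeast (mec2-1) grown with compound; growth inhibition relative to vehicle control reported.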

[3] = NCI Yeast Anticancer Drug Screen. Data for the sgs1 mgt1 strain (AID 161);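 note: 0% = growth of cultures given vehicle only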; details: S. cerevisiae sgs1 mgt1 strain, at 50.0 µM, hits give high values
Summary of the method: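 Yeast cells carrying a defined DNA-repair defect were exposed to test compounds. Growth inhibition was measured relative to vehicle-treated controls.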

[4] = NCI Yeast Anticancer Drug Screen. Data for the cln2 rad14 strain (AID 165);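 note: 0% = growth equal to vehicle treated cultures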; details: S. cerevisiae cln2 rad14 strain, at 50.0 µM, hits give high values
Summary of the method: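 Readout is yeast growth inhibition versus vehicle-treated controls, using a strain with cln2 and rad14 alterations exposed to compound.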

[5] = NCI Yeast Anticancer Drug Screen. Data for the bub3 strain (AID 167); details: S. cerevisiae bub3 mutant strain, at 50.0 µM, hits give high values
Summary of the method: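 Yeast carrying a defined mutation is treated with each compound, and growth is compared with that of vehicle-exposed cells to give inhibition.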

[6] = NCI Yeast Anticancer Drug Screen. Data for the mlh1 rad18 strain (AID 175); details: S. cerevisiae mlh1 rad18 strain growth inhibition; at 50.0 µM; hits give high values
Summary of the method: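 Genetically defined yeast (DNA repair-deficient) exposed to compounds; growth inhibition determined relative to vehicle.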

Measured: growth inhibition

N#Cc1nnc2cc(-c3ccccc3)nn2c1-c1cccs1
inactive: [1] 0.6% | [2] -8.6% | [3] 15.8% | [4] 21.1% | [5] 4.1% | [6] 6.35%

COc1ccc(C/C=N/Nc2ccc([N+](=O)[O-])cc2[N+](=O)[O-])cc1OC
inactive: [1] 1.7% | [2] -8.05% | [3] -2.3% | [4] 3.45% | [5] -6.3% | [6] -0.55%

CNC(=O)Nc1cc2c3c(c1)CCCN3CCC2
inactive: [1] -16.8% | [2] -36.6% | [3] -9.45% | [4] -15.8% | [5] -9.55% | [6] -8.3%

O=C(Nc1ccccc1)C1CC2C=CC1C2 (stereo unspecified)
inactive: [1] 2.3% | [2] -4.3% | [3] 4% | [4] -3.9% | [5] -7.3% | [6] 1.55%

C=C1c2nc3ccccc3n2C=C(c2ccc(C)cc2)N1c1ccc(OC)cc1
inactive: [1] -10.2% | [2] -6.45% | [3] -7% | [4] 15.5% | [5] -19% | [6] -17.9%

C[C@]12CCC(=O)C=C1CC[C@@H]1[C@@H]2[C@@H](O)C[C@@]2(C)[C@H]1CC[C@]2(O)C(=O)CO
inactive: [1] 12.7% | [2] 2.25% | [3] -31.6% | [4] 7% | [5] -30.1% | [6] -35%

COc1ccc(/C=N\N2CN(C(CC(N)=O)C(=O)O)C(O)(CCl)N=C2N)cc1OC (stereo unspecified)
inactive: [1] 9.1% | [2] -6.9% | [3] 3.1% | [4] -5.65% | [5] 6.8% | [6] -0.1%

CNC(=O)c1ccccc1Cl
inactive: [1] -0.55% | [2] 6.9% | [3] 10.8% | [4] 4.65% | [5] 3.9% | [6] 19.2%

CCOc1c(N=Nc2ccccc2C)c(C)nn1C(=S)SC
inactive: [1] -1.2% | [2] -2.2% | [3] -15.4% | [4] 23.8% | [5] -19.4% | [6] 15.7%

CC(=O)Nc1ccc(C2CC(c3ccc([N+](=O)[O-])cc3)=Nc3ccccc3S2)cc1 (stereo unspecified)
inactive: [1] 32.8% | [2] 24.6% | [3] 34.1% | [4] 17.6% | [5] 13.9% | [6] 49.9%

CN1CCC2(CC1)C(=NC1CCCCC1)NC(=O)N2c1ccccc1
inactive: [1] -26.4% | [2] -6.15% | [3] -5.45% | [4] 1.1% | [5] 6.6% | [6] 3.7%

Fc1ccccc1-c1nnc(-c2ccccc2F)o1
inactive: [1] 1.65% | [2] 8.3% | [3] 6.85% | [4] 10.8% | [5] 48.2% | [6] 1.3%

CCCCCCCC(=O)Oc1c(Cl)c(Cl)c(C#N)c(Cl)c1C#N
inactive: [1] 20.9% | [2] -3.55% | [3] 11.5% | [4] 13.7% | [5] 5.8% | [6] 25.4%

O=c1[nH]nc(S(=O)(=O)c2ccccc2)c(=O)[nH]1
inactive: [1] 13.2% | [2] -6.45% | [3] -1.7% | [4] -10.6% | [5] 9.3% | [6] -3.2%

COc1cc2c3c(c1)CCCN3CCC2
inactive: [1] -40.6% | [2] -17% | [3] -20.5% | [4] -4.95% | [5] 13.2% | [6] -17.6%

COC1(CCO)CC=CCC1(CCO)OC (stereo unspecified)
inactive: [1] -2.45% | [2] -20.4% | [3] -19.3% | [4] 13.3% | [5] -19.4% | [6] -7.9%

Cc1cccc(C)c1NC(=O)C(Cl)(Cl)Sc1ccc(Cl)cc1Cl
inactive: [1] 0.3% | [2] -34.9% | [3] 5.9% | [4] 8.65% | [5] -5.2% | [6] -2.6%

N=C(N)n1[nH]c2c(c1=O)CCCC2
inactive: [1] 5.6% | [2] 6.75% | [3] -12.1% | [4] 6.25% | [5] 2.85% | [6] -19.4%

Cc1cc(C)c(CCl)c(C)c1CCl
inactive: [1] 0.9% | [2] 2% | [3] -9.1% | [4] -57.5% | [5] 5.75% | [6] 10.2%

C/C(CC(=O)NCCc1ccccc1)=N\NS(=O)(=O)c1ccc(C)cc1
inactive: [1] 37.1% | [2] -6.6% | [3] 10.2% | [4] 28.3% | [5] -4.2% | [6] 8%

CN(C)CCC(c1ccccc1)c1ccccc1
inactive: [1] -22.4% | [2] -2.85% | [3] 13.7% | [4] -13.6% | [5] 14.7% | [6] -5.8%

Cc1nc(C(N)=S)sc1C(=O)CC(=O)C(=O)Nc1ccc(Br)cc1
inactive: [1] 2.5% | [2] -38.5% | [3] -24.4% | [4] 1.35% | [5] -25.8% | [6] -14.8%

O=[N+]([O-])c1ccc(-c2csc3nc(-c4ccccc4)nn23)cc1
inactive: [1] -0.5% | [2] -31.2% | [3] -29.9% | [4] 10.4% | [5] -28.2% | [6] -23.2%

Nc1ncnc2c1ncn2CCCCC(=O)O
inactive: [1] -17.1% | [2] -12.2% | [3] -23.6% | [4] -2.1% | [5] -53% | [6] -15.3%

CN=C(N)SCCCCCCSC(N)=NC
inactive: [1] -1.5% | [2] 0% | [3] 16.6% | [4] 26.1% | [5] -3.6% | [6] 4.15%

Nc1[nH]n(-c2ccccc2)c(=O)c1C1c2ccccc2Sc2ccccc21
inactive: [1] 8.7% | [2] 11.2% | [3] 16.4% | [4] -66.6% | [5] 15.2% | [6] 16.2%

COc1ccc(-c2nnc(-c3ccc(OC)cc3)nn2)cc1
inactive: [1] 1.8% | [2] 15.7% | [3] -7.1% | [4] -11.8% | [5] 4.2% | [6] -3%

CNc1ncnc2c1c(C(N)=S)cn2C1OC(CO)C(O)C1O (stereo unspecified)
inactive: [1] 0.1% | [2] -22.7% | [3] -13.7% | [4] 2.2% | [5] 0.95% | [6] 12.5%

O=CC(NC(=O)OCc1ccccc1)C(O)C(O)C(O)CO (stereo unspecified)
inactive: [1] -15.3% | [2] 2.7% | [3] 1.75% | [4] -6.3% | [5] -15.9% | [6] -16.9%

CC(O)CN1CCN(CCN(CC(C)O)CC(C)O)CC1 (stereo unspecified)
inactive: [1] -16.1% | [2] -24.2% | [3] -3.7% | [4] -2% | [5] -9.4% | [6] -19.6%

O=C1CN(CCCO)CC(=O)N2Cc3ccccc3CN12
inactive: [1] -8.95% | [2] 4.55% | [3] -18.7% | [4] -10% | [5] -6.85% | [6] -11.3%

O=C(/C=C/c1ccccc1)NCC(O)CO (stereo unspecified)
inactive: [1] 7.1% | [2] -2.95% | [3] -3.65% | [4] -0.3% | [5] 0.5% | [6] 11.7%

Clc1ccc(-c2nnc(-c3ccc(Cl)c(Cl)c3)o2)cc1Cl
inactive: [1] 0.25% | [2] 9.95% | [3] 17.8% | [4] -30.5% | [5] -10.9% | [6] 22.9%

C/C(=N\NC(N)=S)C(CN(CC(C)C)CC(C)C)C(=O)Nc1ccc(C)cc1C (stereo unspecified)
inactive: [1] -18.7% | [2] 6.4% | [3] -7.15% | [4] 16% | [5] -1.15% | [6] -2.75%

Cc1ccc(S(=O)(=O)OCC23CCC(CC2)CC3)cc1
inactive: [1] -30% | [2] -9.85% | [3] -26.2% | [4] -3.5% | [5] 39.6% | [6] -1.2%

NC(Cc1c[nH]c2ccc([N+](=O)[O-])cc12)C(=O)O (stereo unspecified)
inactive: [1] 15.9% | [2] -28.6% | [3] -24.8% | [4] 2.45% | [5] -48.6% | [6] -7.7%

CC(NC(C)c1ccccc1)c1ccccc1 (stereo unspecified)
inactive: [1] 6.05% | [2] 0.05% | [3] -5.6% | [4] -7.3% | [5] 3.3% | [6] -1.35%

CC(=O)N=Cc1c(O)[nH]c2ccccc12
inactive: [1] 36.9% | [2] 11.7% | [3] 0.5% | [4] 6.85% | [5] 8.3% | [6] 0.45%

CN(C)c1ccn(C2OC(CO)C(O)C2SC(C)(C)C)c(=O)n1 (stereo unspecified)
inactive: [1] -1.2% | [2] 3.95% | [3] -2.05% | [4] 10.8% | [5] -1.25% | [6] 13.8%

O=C(N/C(=C\c1ccc([N+](=O)[O-])cc1)c1nc2ccccc2[nH]1)c1ccccc1
inactive: [1] 29.1% | [2] 6.55% | [3] 8.35% | [4] -37.9% | [5] 17.9% | [6] 23.8%

COc1ccc(-c2cc(=O)c3c(O)cc(O)cc3o2)cc1Oc1ccc(-c2cc(=O)c3c(O)cc(O)cc3o2)cc1
inactive: [1] 15.6% | [2] -12.2% | [3] -12.3% | [4] 2.35% | [5] -3.7% | [6] 5.1%

From PubChem BioAssay (NCI)
